According to PubChem BioAssay (NCI):
The panel holds about 83,000 compounds, 20% with a hit somewhere; the sample as a whole holds those more often.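 Step 1: grow cells in 96-well plates. Step 2: add test compound at a single concentration. Step 3: incubate 48 h. Step 4: record percent growth.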 Values without a mark were called inactive. Activity calls are given as the source filed them. How the source made its calls: active means growth percent below 10; inactive means the rest.

Key:
Assay in all cases: NCI-60 one-dose screen, 48 h (100 = growth as untreated, 0 = no growth, -100 = all killed)
HT29 colon = details: 10 µM unless noted
SNB-75 CNS = details: 10 µM unless noted
SNB-19 CNS = details: 10 µM unless noted
U251 CNS = details: 10 µM unless noted
PC-3 prostate = details: 10 µM unless noted
SK-MEL-5 melanoma = details: 10 µM unless noted
UACC-62 melanoma = details: 10 µM unless noted
LOX IMVI melanoma = details: 10 µM unless noted
SK-MEL-28 melanoma = details: 10 µM
SK-MEL-2 melanoma = details: 10 µM unless noted
EKVX NSCLC = details: 10 µM unless noted
SN12C renal = details: 10 µM unless noted
UO-31 renal = details: 10 µM unless noted
TK-10 renal = details: 10 µM unless noted
ACHN renal = details: 10 µM unless noted
CAKI-1 renal = details: 10 µM unless noted
A498 renal = details: 10 µM unless noted
CCRF-CEM leukemia = details: 10 µM unless noted
MOLT-4 leukemia = details: 10 µM unless noted
SR leukemia = details: 10 µM unless noted

Compound	growth (HT29 colon)	growth (SNB-75 CNS)	growth (SNB-19 CNS)	growth (U251 CNS)	growth (PC-3 prostate)	growth (SK-MEL-5 melanoma)	growth (UACC-62 melanoma)	growth (LOX IMVI melanoma)	growth (SK-MEL-28 melanoma)	growth (SK-MEL-2 melanoma)	growth (EKVX NSCLC)	growth (SN12C renal)	growth (UO-31 renal)	growth (TK-10 renal)	growth (ACHN renal)	growth (CAKI-1 renal)	growth (A498 renal)	growth (CCRF-CEM leukemia)	growth (MOLT-4 leukemia)	growth (SR leukemia)
OCCNc1nc(Nc2ccc(C3=NN(c4cc(Cl)cc(Cl)c4)C(c4ccc(C(F)(F)F)cc4)C3)cc2)nc(N2CCOCC2)n1 (stereo not given)	55.9%	68.4%	87.6%	63.4%	62.9%	76%	69.7%	44.8%	81.4%	116%	71.4%	74.8%	72%	114%	56.8%	71.3%	82.4%	51%	60.2%	70.5%
OC(c1ccccc1)c1nnc(SCc2ccccc2)n1Cc1ccccc1 (stereo not given)	103%	76.3%	79.7%	87.5%	87.6%	96.7%	69.1%	98.7%	100%	84.3%	102%	89.7%	67.7%	103%	86.9%	97%	90.1%	75.4%	99.9%	42.5%
CC(=S)NC(=O)C(=O)/C=C1/NC(=O)C(=O)S1	110%	95.5%	106%	111%	99.6%	104%	99.9%	99.7%	106%	103%	100%	99.1%	79.5%	110%	99.1%	93.8%	103%	107%	112%	107%
CCC(C)(C)C(=O)O[C@H]1C[C@@H](C)C=C2C=C[C@H](C)[C@H](CC[C@@H]3CC=CC(=O)O3)[C@H]21	44.5%	80.4%	84%	82.2%	49.1%	71%	72.5%	-47.4% (active)	79.2%	86.1%	107%	62.8%	76%	109%	70.9%	84.5%	107%	3.21% (active)	1.21% (active)	7.49% (active)
CCOC(=O)c1sc(-c2ccc(OS(=O)(=O)C[C@]34CCC(CC3=O)C4(C)C)c(C=O)c2)nc1C	6.26% (active)	-2.85% (active)	18%	-9.73% (active)	25.8%	16.8%	25%	-32.1% (active)	52.6%	12.8%	36.5%	28.7%	29%	5.83% (active)	39.8%	0.933% (active)	-2.42% (active)	11.7%	4.72% (active)	21.2%
Fc1ccc(Oc2ccc(Nc3ncnc4onc(-c5ccccc5)c34)cc2)cc1	109%	86.4%	94%	91.4%	101%	100%	92.1%	95.8%	110%	112%	98.9%	84.1%	52.3%	102%	99.8%	93.5%	67%	62.9%	88.7%	102%
O=C(Nc1ccc(N2CCNCC2)cc1)c1[nH]ncc1Nc1cc(C2CC2)ncn1	49.2%	31.5%	65.4%	68.6%	30.2%	52.3%	50%	36.1%	79.5%	64.5%	69.8%	44.7%	34.1%	56.3%	21.4%	27.5%	51.1%	30%	15.1%	5.95% (active)
COc1ccc2oc(=O)cc(Cn3cc(Cn4cnc5c4c(=O)n(C)c(=O)n5C)nn3)c2c1	99%	93.8%	99.5%	101%	102%	98.9%	91.7%	98.2%	105%	106%	103%	95.9%	83.3%	100%	98.7%	95.3%	103%	106%	103%	106%
O=C1CCC(N2C(=O)c3cccc(NCCCCCCOc4ccc(Nc5nccc(Nc6ccccc6)n5)cc4)c3C2=O)C(=O)N1 (stereo not given)	88.1%	89%	86.3%	83.3%	73.4%	7.47% (active)	71.3%	88.1%	82.9%	82.5%	77.3%	79%	77.8%	108%	74.8%	63.8%	74.6%	66.1%	55.2%	68.5%
COC(=O)C1(C)CCC[C@]2(C)[C@H]3C[C@H]4C(C(C)C)=C[C@]3(CC[C@@H]12)[C@H]1[C@@H]4[C@@H](OCC#CCN2CCOCC2)CC[C@@H]1OCC#CCN1CCOCC1 (stereo not given in full)	77.6%	93.1%	79%	70.9%	53.9%	80.2%	61%	89%	90.5%	89.3%	67.2%	81.1%	72.9%	98%	92.3%	80%	101%	72%	70%	88.3%
CCOC(=O)c1sc(-c2ccc(OS(=O)(=O)c3cccs3)c(C=O)c2)nc1C	1.93% (active)	4.62% (active)	5.38% (active)	2.52% (active)	11.1%	-88.9% (active)	2.43% (active)	-48.2% (active)	27.4%	28.6%	33.6%	1.55% (active)	-4.34% (active)	12.2%	0.377% (active)	2.41% (active)	31.4%	7.57% (active)	-7.85% (active)	3.44% (active)
CNCCNc1nc2ccccc2c2c(=O)c3cc(F)ccc3sc12	-30.9% (active)	47.4%	69.1%	-53.3% (active)	34%	88.1%	22.3%	17.7%	84.6%	85.2%	71.9%	67.2%	41.3%	60.2%	37.3%	44%	38.9%	15.5%	-18.9% (active)	13.6%
COc1cc(/C=C2\CN(C)C/C(=C\c3cc(CN4CCOCC4)c(O)c(OC)c3)C2=O)cc(CN2CCOCC2)c1O	6.39% (active)	26.3%	58.5%	20.7%	60.8%	72.3%	35.8%	11.7%	77.3%	72.2%	80.6%	35%	76.6%	91.9%	47.5%	82.7%	81.8%	32.1%	30%	32.6%
O=c1c(-c2nc3ccccc3[nH]2)cc2ccccc2n1Cc1cn(Cc2ccc(F)cc2)nn1	2.52% (active)	-19.2% (active)	21.8%	14.2%	22%	6.69% (active)	17.2%	12.8%	45.1%	36%	31.4%	14.2%	-18.9% (active)	21.7%	15%	32.9%	-14.5% (active)	23.4%	19.9%	30.2%
O=C(/C=C/c1ccccc1)c1ccc(Nc2nc(NCCO)nc(Nc3ccc(Cl)cc3)n2)cc1	30.2%	69.2%	79.6%	23%	77.8%	80.2%	78.7%	30.6%	88.2%	95.4%	74.2%	94.1%	66.7%	98.5%	74.1%	79.2%	88.9%	60.6%	74.3%	23.1%
